High-throughput results (PubChem BioAssay)
S1P3 antag – S1P3 receptor antagonists, primary screen, cell-based. Sphingosine 1-phosphate receptor 3 (Homo sapiens), Q99500. CHO S1P3 NFAT-BLA reporter, FRET fluorescence, antagonist mode. inhibition, % at 4.98 µM. actives 0.27% (n = 170,000);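 active = inhibition above the plate cutoff, the mean inhibition of test wells on that plate plus 3 SD, cut at about 28% in these data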;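 also: cells challenged with S1P at its EC80 of 0.8 µM; blue over green emission ratio from cleaved BLA substrate after 4 h stimulation; 0% = S1P-stimulated wells and 100% = unstimulated DMSO-only wells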
PGE2 EP2 inh – human EP2 receptor antagonists, primary screen, TR-FRET cAMP, C6 glioma cells; C6 glioma cells expressing human EP2; cells stimulated with saturating PGE2; Prostaglandin E2 receptor EP2 subtype (Homo sapiens), P43116; actives 0.52% (n = 260,000); inhibition, % at 25 µM;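 active = percent inhibition above 40 after rounding to a whole number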;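 also: rat C6 glioma host cells with rolipram phosphodiesterase inhibitor present; the protocol text gives 20 µM as final concentration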
EP2 modulator – EP2 receptor modulators, cAMP readout, primary screen, cell-based, HTRF cAMP, PGE2 stimulation; EP2-expressing cells, cAMP HTRF FRET, PGE2 co-stimulation; induction, % at 25 µM; actives 0.83% (n = 260,000); AID 940, 2007;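 active = compounds whose cAMP rise, as percent of the full-agonist control response, exceeds 60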;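 also: rat C6 glioma line stably carrying human EP2 under a CMV promoter; the protocol text gives 20 µM as final concentration; 100% = response of wells given 1 µM PGE2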
Cl transport mod – KCC2 cotransporter modulators, thallium flux, primary screen, cell-based, HEK293 KCC2, FluoZin-2 fluorescence, MLSMR; KCC2 cells, thallium flux FluoZin-2 fluorescence; actives 2.2% (n = 190,000); Solute carrier family 12 member 5 (Homo sapiens), Q9H2X9; B-score of Tl+ flux slope (higher = more flux/activation; lower = inhibition) at 10 µM;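 active = thallium flux slope and its plate-corrected score both differing from the plate sample mean at a set confidence after two filtering rounds, in either direction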;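 also: slope of fluorescence scaled to starting intensity during 10 to 20 s after thallium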
Target sequence (Q9H2X9 whole entry, looked up): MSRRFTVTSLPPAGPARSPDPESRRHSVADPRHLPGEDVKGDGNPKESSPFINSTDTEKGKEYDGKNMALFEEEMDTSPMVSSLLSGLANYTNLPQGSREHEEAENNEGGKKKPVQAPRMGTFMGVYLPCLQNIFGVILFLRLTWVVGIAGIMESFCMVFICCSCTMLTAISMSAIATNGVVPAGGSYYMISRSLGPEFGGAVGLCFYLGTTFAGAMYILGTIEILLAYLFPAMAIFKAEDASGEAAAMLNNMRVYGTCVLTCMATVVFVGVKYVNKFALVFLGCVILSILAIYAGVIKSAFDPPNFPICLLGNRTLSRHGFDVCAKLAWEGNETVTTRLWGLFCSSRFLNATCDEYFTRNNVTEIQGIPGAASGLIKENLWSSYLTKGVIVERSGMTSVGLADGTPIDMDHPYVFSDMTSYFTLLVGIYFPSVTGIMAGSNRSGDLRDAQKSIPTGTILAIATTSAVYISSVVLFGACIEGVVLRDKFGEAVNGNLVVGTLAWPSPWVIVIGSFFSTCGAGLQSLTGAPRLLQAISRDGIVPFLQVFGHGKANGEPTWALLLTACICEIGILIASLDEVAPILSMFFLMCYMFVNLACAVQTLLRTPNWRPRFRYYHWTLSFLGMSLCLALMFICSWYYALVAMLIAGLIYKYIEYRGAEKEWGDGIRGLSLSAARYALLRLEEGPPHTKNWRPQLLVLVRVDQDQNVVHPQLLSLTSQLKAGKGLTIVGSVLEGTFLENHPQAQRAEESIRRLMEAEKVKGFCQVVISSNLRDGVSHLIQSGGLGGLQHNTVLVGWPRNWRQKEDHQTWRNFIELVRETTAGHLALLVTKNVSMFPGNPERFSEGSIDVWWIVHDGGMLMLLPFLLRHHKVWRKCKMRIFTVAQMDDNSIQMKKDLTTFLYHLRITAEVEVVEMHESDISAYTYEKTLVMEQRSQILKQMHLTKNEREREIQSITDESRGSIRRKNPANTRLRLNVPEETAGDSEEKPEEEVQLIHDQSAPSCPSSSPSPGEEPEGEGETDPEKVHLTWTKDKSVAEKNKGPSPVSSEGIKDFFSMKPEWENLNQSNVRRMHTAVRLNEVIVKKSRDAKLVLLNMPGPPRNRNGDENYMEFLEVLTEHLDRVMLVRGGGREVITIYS
KCC2 sec1 – KCC2 modulators in sodium-free buffer, confirmation, cell-based, HEK293 KCC2, thallium flux, secondary assay | shares compounds with Cl transport mod | FluoZin2 fluorescence; stronger effect = higher value | normalised thallium flux (F/F0 slope) at 10 µM | actives 15% (n = 3,700) | AID 1713, 2009;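 active = thallium flux slope above the same plate's solvent-only control mean plus 3 SD; inconclusive = the two replicate wells disagree; inactive = no significant difference from solvent-only control wells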
KCC2 bumet counter – thallium flux persisting under bumetanide in KCC2 cells, confirmation, counter-screen for KCC2 modulator project, cell-based, HEK293 KCC2, FluoZin2, secondary assay 3. HEK293-KCC2 + bumetanide/ouabain; stronger effect = higher value. actives 49% (n = 3,700). normalized thallium flux at 10 µM. shares compounds with Cl transport mod. AID 1714, 2009;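 active = thallium entry rate above the same plate's blocked-transporter control wells by more than 3 SD; inconclusive = the two repeat wells disagree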;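 also: raw slope of fluorescence over initial fluorescence between 10 and 20 s after thallium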
KCC2 sec2 – KCC2 modulators without ouabain present, confirmation, cell-based, HEK293 KCC2, thallium flux, FluoZin2, secondary assay 2; actives 23% (n = 3,700); normalized thallium flux at 10 µM; shares compounds with Cl transport mod; AID 1715, 2009; thallium flux FluoZin2 fluorescence; actives lie on both sides; F/F0 rise rate, 10–20 s post-thallium;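 active = thallium flux slope more than 3 SD above or below the plate's solvent-only control mean, mostly below; inconclusive = the two repeat wells disagreed; inactive = no significant shift from solvent-only controls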;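 also: raw slope with 0.1% DMSO as baseline and bumetanide as block control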
HEK counter1 – thallium flux modulation in parental HEK cells, confirmation, counter-screen for KCC2 modulator project, cell-based, counterscreen 1 | shares compounds with Cl transport mod | HEK293 parental cells, thallium flux FluoZin2, ouabain; baseline-ratio fluorescence slope, 10–20 s after thallium | thallium flux rate (normalised fluorescence) at 10 µM | actives 46% (n = 3,700) | AID 1716, 2009;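 active = thallium flux rate significantly above the same plate's solvent-only control wells, beyond their mean plus 3 SD; inconclusive = the two replicate wells gave conflicting results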
KCC2 retest ouab – KCC2 inhibitors and activators, ouabain retest, confirmation, HEK-KCC2 cells | shares compounds with Cl transport mod | HEK293-KCC2, thallium flux FluoZin2 fluorescence; bidirectional: low = inhibitor, high = activator | raw Tl+ flux slope (below DMSO = inhibition, above = activation) at 10 µM | actives 48% (n = 3,700);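 active = thallium flux slope beyond 3 SD from same-plate DMSO control mean in most replicates, usually higher, sometimes lower; inconclusive = repeat tests gave conflicting results; inactive = no significant difference from controls in most replicates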;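 also: slope of initial-normalized fluorescence between seconds 10 and 20 after thallium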
HEK293 Tl flux2 – native HEK Tl+ uptake effects, second counter-screen – HEK cells, counterscreen 2, counter-screen for KCC2 modulator project, confirmation; thallium flux slope at 10 µM; actives 33% (n = 3,700); shares compounds with Cl transport mod; HEK293 parental, thallium flux FluoZin-2 fluorescence slope;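 active = thallium flux slope above the same plate's solvent-control mean plus 3 SD in both duplicate wells; inconclusive = duplicate wells that disagreed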;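 also: run without ouabain in cells lacking the KCC2 cotransporter; slope of fluorescence scaled to its starting value between 10 and 20 s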
An asterisk follows results filed as active. Hits are enriched below; roughly 3.1% of the tested compounds scored in any of these assays.

Results for Cc1cc(C)c2nc(SC3CCOC3=O)cc(C)c2c1 (configuration not stated) ?
S1P3 antag: -6; PGE2 EP2 inh: 7; EP2 modulator: 33; Cl transport mod: 11*; KCC2 sec1: 0.0083; KCC2 bumet counter: inconclusive; KCC2 sec2: 0.031; HEK counter1: 0.011*; KCC2 retest ouab: 0.047; HEK293 Tl flux2: inconclusive

What do the screens show for `COc1ccc([C@@H]2Sc3ccccc3N(CCN(C)C)C(=O)[C@@H]2OC(C)=O)cc1`?
S1P3 antag: 8; PGE2 EP2 inh: 11; EP2 modulator: 35; Cl transport mod: 4.4*; KCC2 sec1: 0.0065; KCC2 bumet counter: 0.0045; KCC2 sec2: 0.03; HEK counter1: 0.0079; KCC2 retest ouab: 0.019; HEK293 Tl flux2: 0.011

What do the screens show for `Fc1ccc(CSc2nncn2NC/C=C/c2ccccc2)cc1`?
PGE2 EP2 inh: 10; EP2 modulator: -32; KCC2 sec1: 0.0082; KCC2 bumet counter: 0.004; KCC2 sec2: inconclusive; HEK counter1: 0.0067; KCC2 retest ouab: inconclusive; HEK293 Tl flux2: 0.0092

What do the screens show for `Cc1cc(C)nc(SCC(=O)N2C3CCC2CC(c2ccc(F)cc2)C3)n1` (configuration not stated)?
EP2 modulator: -12

How did CC[C@@]1(O)C(=O)OCc2c1cc1n(c2=O)Cc2cc3c(N)cccc3nc2-1 do in these assays?
PGE2 EP2 inh: 11; EP2 modulator: -26

Results for CCOC(=O)c1sc2nc(C)[nH]c(=S)c2c1C ?
S1P3 antag: 1; PGE2 EP2 inh: 19; EP2 modulator: 20; Cl transport mod: 200*; KCC2 sec1: 0.054*; KCC2 bumet counter: 0.15*; KCC2 sec2: 0.052*; HEK counter1: 0.11*; KCC2 retest ouab: 0.12*; HEK293 Tl flux2: 0.05*

What do the screens show for `O=C(NC(=S)Nc1ccc2c(c1)OCCO2)c1cccc2ccccc12`?
S1P3 antag: 11; PGE2 EP2 inh: 6; EP2 modulator: -3; Cl transport mod: 11*; KCC2 sec1: inconclusive; KCC2 bumet counter: 0.086*; KCC2 sec2: 0.035; HEK counter1: 0.035*; KCC2 retest ouab: 0.057*; HEK293 Tl flux2: 0.016*

What do the screens show for `Cc1nn(-c2cc(C(F)(F)F)ccc2Cl)c2nc(C(Cl)(Cl)Cl)[nH]c(=O)c12`?
S1P3 antag: 3; PGE2 EP2 inh: 13; EP2 modulator: 21; Cl transport mod: 50*; KCC2 sec1: 0.0058; KCC2 bumet counter: 0.061*; KCC2 sec2: 0.048*; HEK counter1: 0.036*; KCC2 retest ouab: 0.048*; HEK293 Tl flux2: 0.034*

Results for Nc1no[n+]([O-])c1C(=O)NCc1ccco1 ?
PGE2 EP2 inh: 11; EP2 modulator: -52

How did CC(C)n1c(NCc2nc3ccccc3n2C)nc2ccccc21 do in these assays?
S1P3 antag: 13; PGE2 EP2 inh: 8; EP2 modulator: 12; KCC2 sec1: 0.0078; KCC2 bumet counter: 0.0057; KCC2 sec2: 0.032; HEK counter1: 0.007; KCC2 retest ouab: 0.017; HEK293 Tl flux2: inconclusive

Results for O=C(NC(=S)Nc1nc(-c2cccc([N+](=O)[O-])c2)cs1)c1ccccc1Cl ?
S1P3 antag: -15; PGE2 EP2 inh: 5; EP2 modulator: -12; Cl transport mod: 4.8*; KCC2 sec1: 0.0073; KCC2 bumet counter: 0.0079*; KCC2 sec2: 0.03; HEK counter1: 0.012*; KCC2 retest ouab: 0.024*; HEK293 Tl flux2: 0.014*

How did COc1ccccc1CN(Cc1nc2ccccc2c(=O)[nH]1)S(=O)(=O)c1ccc(C)cc1 do in these assays?
PGE2 EP2 inh: 15; EP2 modulator: 61*; KCC2 sec1: 0.0094; KCC2 bumet counter: 0.0059; KCC2 sec2: 0.03; HEK counter1: 0.0071; KCC2 retest ouab: 0.019; HEK293 Tl flux2: 0.01

What do the screens show for `CCCc1nc2ccccc2n1CC(O)COc1cccc(OC)c1` (configuration not stated)?
PGE2 EP2 inh: 9; EP2 modulator: 2

Results for COC(=O)CCCC1=CC2=C(c3ccccc3)C(=O)C(C)(OC(=O)C3CCCC3)C(=O)C2=CN1Cc1ccc(OC)cc1 (configuration not stated) ?
PGE2 EP2 inh: 12; EP2 modulator: 8; Cl transport mod: -2.6*; KCC2 sec1: 0.015; KCC2 bumet counter: 0.0042; KCC2 sec2: 0.029; HEK counter1: 0.0065; KCC2 retest ouab: 0.016; HEK293 Tl flux2: 0.0087

How did COc1ccccc1-c1cc(C(=O)N2CCCc3ccccc32)no1 do in these assays?
S1P3 antag: 22; PGE2 EP2 inh: 0; EP2 modulator: 22; Cl transport mod: -3.9*; KCC2 sec1: 0.0073; KCC2 bumet counter: 0.0051; KCC2 sec2: 0.035; HEK counter1: inconclusive; KCC2 retest ouab: 0.016*; HEK293 Tl flux2: 0.0095

How did CC1CCCN(c2nc3nonc3nc2N2CCCC(C)C2)C1 (configuration not stated) do in these assays?
PGE2 EP2 inh: -10; EP2 modulator: 40; Cl transport mod: -1.2
